In PubChem BioAssay (EPA / NIEHS):
Results filed as inconclusive are left out. Active and inactive are the calls of the source. The calls were made as follows: active = hit-call score of the fitted dose curve at least 0.9, where 1 is the maximum; inconclusive = response in the unintended direction; inactive = score below 0.9.

Assays:
[1] = target: Collagenase 3 (Homo sapiens) (UniProt P45452); test: NVS_ENZ_hMMP13: NovaScreen (NVS) Enzymatic Assay for human Matrix Metalloproteinase-13 (MMP13) (AID 2283182)
Summary of the method: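 Recombinant MMP13 cleaving fluorescent substrate, cell-free, measured 1 h after dosing. Primary duplicate screen at 25 uM; actives tested in concentration-response up to 50 uM; loss of signal relative to DMSO.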

[2] = target: human Matrix Metalloproteinase-2 (MMP2), MMP2 (gene 4313) (UniProt P08253); test: NVS_ENZ_hMMP2: NovaScreen (NVS) Enzymatic Assay for human Matrix Metalloproteinase-2 (MMP2) (AID 2283184)
Sequence of human Matrix Metalloproteinase-2 (MMP2), MMP2 (gene 4313) (P08253 whole entry, looked up): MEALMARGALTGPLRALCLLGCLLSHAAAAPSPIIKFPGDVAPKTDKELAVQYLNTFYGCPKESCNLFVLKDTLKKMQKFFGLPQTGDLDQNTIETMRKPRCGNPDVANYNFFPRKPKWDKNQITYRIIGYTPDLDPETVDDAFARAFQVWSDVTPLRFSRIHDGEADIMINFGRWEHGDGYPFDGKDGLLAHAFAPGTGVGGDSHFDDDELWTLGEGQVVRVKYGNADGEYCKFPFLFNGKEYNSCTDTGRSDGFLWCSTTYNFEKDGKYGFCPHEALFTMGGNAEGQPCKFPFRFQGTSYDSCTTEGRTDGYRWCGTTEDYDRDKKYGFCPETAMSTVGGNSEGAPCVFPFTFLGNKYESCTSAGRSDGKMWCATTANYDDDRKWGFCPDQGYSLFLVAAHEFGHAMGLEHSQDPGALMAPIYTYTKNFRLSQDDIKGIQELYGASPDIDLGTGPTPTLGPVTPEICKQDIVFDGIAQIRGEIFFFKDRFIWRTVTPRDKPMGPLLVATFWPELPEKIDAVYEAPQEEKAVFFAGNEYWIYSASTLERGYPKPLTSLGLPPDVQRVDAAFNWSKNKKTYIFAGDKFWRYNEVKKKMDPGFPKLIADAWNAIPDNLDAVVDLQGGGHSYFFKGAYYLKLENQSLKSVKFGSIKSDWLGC
Summary of the method: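 Cell-free recombinant MMP2 activity with a fluorescent substrate, read 1 h after dosing. Primary screen in duplicate at 25 uM; actives then run in concentration series; loss of signal fitted versus DMSO.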

[3] = target: human Matrix Metalloproteinase-3 (MMP3), MMP3 (gene 4314) (UniProt P08254); test: NVS_ENZ_hMMP3: NovaScreen (NVS) Enzymatic Assay for human Matrix Metalloproteinase-3 (MMP3) (AID 2283185)
Sequence of human Matrix Metalloproteinase-3 (MMP3), MMP3 (gene 4314) (P08254 whole entry, looked up): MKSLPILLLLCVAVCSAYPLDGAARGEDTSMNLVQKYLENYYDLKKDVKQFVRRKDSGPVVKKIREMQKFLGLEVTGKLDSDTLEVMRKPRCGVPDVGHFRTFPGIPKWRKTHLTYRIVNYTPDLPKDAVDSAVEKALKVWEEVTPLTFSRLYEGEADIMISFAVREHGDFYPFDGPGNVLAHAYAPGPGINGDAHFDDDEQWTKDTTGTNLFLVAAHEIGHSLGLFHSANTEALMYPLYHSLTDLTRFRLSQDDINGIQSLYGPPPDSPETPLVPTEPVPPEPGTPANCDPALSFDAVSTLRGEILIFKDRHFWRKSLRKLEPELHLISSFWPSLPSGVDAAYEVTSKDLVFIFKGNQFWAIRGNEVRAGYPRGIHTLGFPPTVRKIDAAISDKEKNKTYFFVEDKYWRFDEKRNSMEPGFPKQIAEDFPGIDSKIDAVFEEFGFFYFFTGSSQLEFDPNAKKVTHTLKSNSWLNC
Summary of the method: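 Cell-free recombinant human MMP3 activity, fluorescence intensity read 1 h after dosing. Primary screen duplicate at 25 uM, actives retested in concentration series; loss of signal vs DMSO baseline.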

[4] = target: human NIMA (Never In Mitosis Gene A)-Related Kinase 2 (NEK2), NEK2 (gene 4751) (UniProt P51955); test: NVS_ENZ_hNEK2: NovaScreen (NVS) Enzymatic Assay for human NIMA (Never In Mitosis Gene A)-Related Kinase 2 (NEK2) (AID 2283188)
Sequence of human NIMA (Never In Mitosis Gene A)-Related Kinase 2 (NEK2), NEK2 (gene 4751) (P51955 whole entry, looked up): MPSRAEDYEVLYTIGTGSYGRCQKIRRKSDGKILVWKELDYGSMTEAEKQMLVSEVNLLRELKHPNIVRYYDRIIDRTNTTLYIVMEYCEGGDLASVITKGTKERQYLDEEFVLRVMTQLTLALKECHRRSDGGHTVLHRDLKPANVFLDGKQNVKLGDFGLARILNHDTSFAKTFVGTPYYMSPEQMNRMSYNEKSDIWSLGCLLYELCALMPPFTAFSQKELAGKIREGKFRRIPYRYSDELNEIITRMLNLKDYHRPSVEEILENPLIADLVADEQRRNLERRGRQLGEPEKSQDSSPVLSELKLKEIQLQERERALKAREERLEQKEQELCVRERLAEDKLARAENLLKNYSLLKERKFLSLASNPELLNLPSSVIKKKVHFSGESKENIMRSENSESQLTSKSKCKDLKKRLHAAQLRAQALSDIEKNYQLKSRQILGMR
Method: NVS_ENZ_hNEK2 is a biochemical, single-readout assay that uses extracted gene-proteins in a cell-free assay. Measurements were taken 1 hour after chemical dosing in a 384-well plate.NVS_ENZ_hNEK2 is one of one assay component(s) measured or calculated from the NVS_ENZ_hNEK2 assay. It is designed to make measurements of enzyme activity, a form of enzyme reporter, as detected with fluorescence intensity signals by Fluorescence and electrophoretic mobility shift technology.Data from the assay component NVS_ENZ_hNEK2 was analyzed into 1 assay endpoint. This assay endpoint, NVS_ENZ_hNEK2, was analyzed in the positive analysis fitting direction relative to DMSO as the negative control and baseline of activity. Using a type of enzyme reporter, loss-of-signal activity can be used to understand changes in the enzymatic activity as they relate to the gene NEK2. Furthermore, this assay endpoint can be referred to as a primary readout, because this assay has produced multiple assay endpoints where this one serves a enzymatic activity function. To generalize the intended target to other relatable targets, this assay endpoint is annotated to the kinase intended target family, where the subfamily is serine/threonine kinase. […]

In the case of CCCCCCCCCC[N+](C)(C)CCCCCCCCCC, the outcome [1] is reported as “inactive”.
For CC(C)C(=O)OCC(C)(C)C(OC(=O)C(C)C)C(C)C (configuration not stated), the outcome [2] was “inactive”.
With O=NN(c1ccccc1)c1ccccc1 the outcome [2] was “inactive”.
With O=C(O)C(F)(F)C(F)(F)C(F)(F)C(F)(F)C(F)(F)C(F)(F)C(F)(F)C(F)(F)C(F)(F)F the AC50 [3] was 12.5 µM (active).
With CO/C=C(/C(=O)OC)c1ccccc1COc1cccc(C(F)(F)F)n1 the outcome [3] was “inactive”.
O=C(O)C(F)(F)C(F)(F)C(F)(F)C(F)(F)C(F)(F)C(F)(F)C(F)(F)C(F)(F)F was tested, and the AC50 [4] was 40.7 µM (active).
With c1cc2ccc3cccc4ccc(c1)c2c34 the outcome [4] was “inactive”.
